CHO-K1 Ca ag: counter-screen for M1 agonists: effect in parental CHO-K1 cells; activation, % at 3 µM; Fluo-8 calcium fluorescence; scaled to maximal ATP response, vehicle zero; actives 0.48% (n = 360,000); AID 602248; in the data active means activation above about 15%;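 further: untransfected CHO-K1 host cells lacking M1 receptor as counterscreen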
M1 PAM parental: M1 PAM counterscreen hit in parental CHO-K1 cells; actives 0.02% (n = 360,000); activation, % at 3 µM; ATP EC20, Fluo-8 calcium fluorescence; 0% at ATP EC20, 100% at ATP max;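 active means activation above the run cutoff, the mean activation of all test compounds plus 3 SD, cut at about 40% in these data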;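 further: peak over basal fluorescence ratio in a 140 s read after ATP addition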
CHO-K1 Ca antag: M1 antagonist counterscreen hit in parental CHO-K1 cells; inhibition, % at 3 µM; ATP-induced calcium, Fluo-8 fluorescence; actives 0.6% (n = 360,000);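 active means inhibition above a per-plate cutoff, the plate's mean sample inhibition plus 3 SD, cut at about 24% in these data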;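 further: 0% = DMSO plus EC80 ATP and 100% = DMSO alone without ATP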
M4 ag: CHRM4 agonism in calcium assay. CHO-K1 hM4/Gqi5, Fluo-8 calcium fluorescence; vehicle 0%, full acetylcholine response 100%. activation, % at 3 µM. actives 0.14% (n = 360,000). AID 624127;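 active means activation above the run mean over all test wells plus 3 SD, cut at about 32% in these data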;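 further: peak over basal fluorescence ratio per well then scaled between controls; 0% = DMSO wells and 100% = acetylcholine at EC100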
Target sequence (P08173 whole entry, looked up): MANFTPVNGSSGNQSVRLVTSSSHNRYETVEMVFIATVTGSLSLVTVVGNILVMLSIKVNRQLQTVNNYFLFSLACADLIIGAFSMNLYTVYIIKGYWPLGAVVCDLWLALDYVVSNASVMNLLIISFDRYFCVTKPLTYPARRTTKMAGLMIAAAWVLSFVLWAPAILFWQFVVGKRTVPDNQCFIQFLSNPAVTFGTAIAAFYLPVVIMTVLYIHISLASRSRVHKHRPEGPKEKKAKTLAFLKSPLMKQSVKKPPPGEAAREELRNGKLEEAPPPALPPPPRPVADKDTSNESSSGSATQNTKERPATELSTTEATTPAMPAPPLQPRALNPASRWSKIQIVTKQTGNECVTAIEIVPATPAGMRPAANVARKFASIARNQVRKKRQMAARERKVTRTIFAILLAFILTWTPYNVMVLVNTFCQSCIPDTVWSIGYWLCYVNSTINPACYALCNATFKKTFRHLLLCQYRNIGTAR
CHRM4 PAM: positive allosteric modulators of human muscarinic M4 receptor | P08173 | CHO-K1 hM4/Gqi5, Fluo-8 calcium fluorescence, ACh EC20; 0% = ACh EC20, 100% = maximal ACh | activation, % at 3 µM | actives 0.4% (n = 360,000);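 active means activation above its plate's cutoff, the mean activation of sample wells plus 3 SD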
M4 antag: blocks acetylcholine activation of human M4 receptor; P08173; AID 624125; inhibition, % at 3 µM; actives 0.73% (n = 360,000); CHO-hM4 cells, ACh EC80, Fluo-8 calcium fluorescence;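 active means inhibition above its plate's cutoff, the mean inhibition of sample wells plus 3 SD, cut at about 27% in these data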;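 further: 0% = acetylcholine EC80 with DMSO and 100% = DMSO without agonist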
Numbers without * were called inactive. Hits are enriched below; roughly 2% of the tested compounds scored in any of these assays.

SMILES	CHO-K1 Ca ag	M1 PAM parental	CHO-K1 Ca antag	M4 ag	CHRM4 PAM	M4 antag
CCCCC(CC)C1OCC(C[N+]2(C)CCOCC2)O1 (centres undefined)	-0.2	14.2	-9.3	1.3	-13.9	7.7
CCCCNc1cc(C)nc(NCc2ccccc2)n1	9.5	-0.4	25.9*	23.2	-6.1	32.6*
Cc1c(OCC(=O)N2CCC(C(=O)O)CC2)ccc2c3c(c(=O)oc12)CCCC3	0.3	-11.4	2.2	0.9	-1.2	5.2
Cc1ccc(C2=NNC(c3ccc(Cl)cc3)=Nc3ccccc32)o1	-0.7	22.7	-15.7	0.2	25.3*	8.8
CC[C@H](C)C1OC(=O)[C@@H](C)[C@@H](CC)NC(=O)[C@H](C)N(C)C(=O)C(C)(C)C(=O)C(C)NC(=O)[C@H](Cc2ccc(OC)cc2)N(C)C(=O)[C@H](C(C)C)N(C)C(=O)CNC(=O)[C@H](CC(C)C)N(C)C(=O)CNC1=O (some centres undefined)	-0.3	9.6	-30.9	-0.1	22.7*	-17.4
O=C(CN1CCCCCC1)NN(Cc1ccccc1)c1ccccc1	1.1	16.9	1.1	0.2	-49.2	29.3*
Cc1ccnc2nc(C(=O)OCC(=O)NC3CCCC(C)C3C)nn12 (centres undefined)	-0.6	-4.1	-15.6	1.6	20.9*	-9.1
CC(=O)CC1=NC(C)(C)Cc2ccccc21	-0.2	1.5	-0.4	0.4	0.2	1.6
CSc1ncc2[nH]c(C(O)c3ccccc3)nc2n1 (centres undefined)	10.9	-4.5	6.1	10.3	18.0*	-10.2
O=C(CCl)N1CCN(CC(=O)N2CCCC2)CC1	1.2	7.6	-9.0	0.8	-1.2	5.5
Cc1ccc(-c2csc(N3CCN(CCCn4c(-c5ccncc5)nc5ccccc54)CC3)n2)cc1	-0.1	13.7	-11.3	6.3	-5.8	12.3
C=CCN1C(=O)/C(=C/c2ccc(OC(C)=O)c(OCC)c2[N+](=O)[O-])SC1=S	11.9	7.1	25.0*	13.4	-1.3	11.6
Cc1cccc(N2CCN(C(=O)CCn3c(=S)[nH]c4cc5c(cc4c3=O)OCO5)CC2C)c1 (centres undefined)	1.8	5.6	4.9	6.3	30.9*	40.0*
C=CCn1c(SCC(=O)Nc2cccc(S(N)(=O)=O)c2)nnc1C1CCCCC1	0.1	0.0	-24.6	2.6	14.5	-24.0
CCn1cc(C(=O)NC2CCCc3c2cnn3-c2cccc(C)c2C)cn1 (centres undefined)	14.3	-2.1	25.1*	12.5	-7.0	20.8
CN1CCN(c2cc(-c3ccccc3)nc3cc(-c4ccc(F)cc4)nn23)CC1	2.1	19.1	-21.9	5.2	7.6	4.8
O=C(NC(c1ccccc1)C(Cl)Cl)c1ccccc1 (centres undefined)	0.5	12.5	-8.9	1.0	-7.0	-3.3
COc1ccc(C2CC(=O)C=C(O)C2)cc1 (centres undefined)	0.6	22.3	-9.4	0.5	5.5	-0.4
CCn1c(C)c(C(C)=O)c(N2CCN(c3ccccc3)CC2)nc1=S	0.6	7.7	-6.2	0.5	-8.3	1.9
COc1ccc2nc3c(cc2c1)c(NC(=O)C1CCCO1)nn3CC(C)C (centres undefined)	1.3	-7.0	26.1*	6.6	-9.1	-0.7
COc1ccc(NC(=O)CSc2nc3ccccc3c(=O)n2CCCN2CCCCC2)c(OC)c1	-0.1	24.9	-8.0	-0.2	-3.3	-0.4
COc1ccc(OC)c(NC(=O)c2sc3ncnc(N4CCN(c5ccccn5)CC4)c3c2C)c1	0.9	4.5	-11.3	1.4	18.8*	-22.1
COc1ccc(-c2sc(Nc3ccc(F)c(F)c3F)nc2CCC(=O)NN)cc1	0.4	-5.4	-3.6	1.6	-4.0	-1.6
C=CCNC(=O)c1ccc(CN2CCC(Cc3ccccc3)CC2)cc1	1.4	22.8	-15.4	2.2	-16.4	28.2*
CCOC(=O)c1cc(CC)sc1NC(=O)c1cc(OC)c(OC)c(OC)c1	0.0	-9.6	31.9*	-0.5	1.8	8.9
O=C(O)C1CC=CCC1C(=O)Nc1ccccc1 (centres undefined)	-0.3	-5.8	25.1*	0.5	-10.2	7.6
